# Screens as filed in PubChem.
# TGFb SMAD3 inh = blocks TGF-b signaling. HepG2 CAGA-GFP TGF-b/SMAD3 reporter, GFP fluorescence, 18 h; TGF-beta stimulated, 500 pg/mL final. Potency, µM (doses to about 46.1 µM), for inactives: at the top dose activity, negative = inhibition, hits mostly inhibitors. actives 1.2% (n = 410,000). AID 588855; note: % is set by controls: 0 for no effect and ±100 for the full control effect; nearly all actives have a fitted effect of over 65% in size
#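 Inhibition of TGF-beta-driven CAGA-GFP reporter expression in HEPG2 cells is measured by cellular GFP fluorescence after 18 h stimulation with 500 pg/mL recombinant TGF-beta in 1% FBS medium at 37 degrees C.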
# HT1080-NT tox = kills 2HG-producing HT-1080-NT fibrosarcoma cells | HT-1080-NT fibrosarcoma viability, CellTiter-Glo ATP luminescence, 48 h | actives 1.6% (n = 360,000) | Potency, µM (highest dose often 46.1 µM), inactives show top-dose activity, negative = less viability, hits mostly cytotoxic | AID 686970;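 note: NT is the 2HG producing partner of a matched IDH1 knockdown line; 0% = DMSO-treated cells and -100% = media-only wells without cells; nearly all actives have a fitted effect of over 55% in size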
#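 HT-1080-NT; 750 cells/well; 5% FBS RPMI; 48 h compound, 37 degrees C; CellTiter-Glo luminescence; curve fitting and curve-class assignment.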
# DT40 TDP1 no CPT = qHTS for Inhibitors of human tyrosyl-DNA phosphodiesterase 1 (TDP1): qHTS in cells in absence of CPT; actives 15% (n = 420,000); Potency, µM (titrated, usually from 46.2 µM), for the others: at the highest dose activity change, negative = growth inhibition, actives largely listed as inhibitors; DT40 Tdp1-/- hTDP1 cells, no CPT, ATP luminescence, 48 h; note: % is set by controls: 0 for no effect and ±100 for the full control effect; nearly all actives have a fitted effect of over 55% in size
#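 Compound effects on proliferation are scored in DT40 Tdp1-/-;hTDP1 cells in the absence of CPT. ATP levels (CellTiter-Glo luminescence) are recorded after a ≥48 hr, 37 °C incubation.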
# DT40 TDP1 CPT = DT40-hTDP1 cell growth loss with CPT; actives 12% (n = 420,000); chicken DT40 Tdp1-/-;hTDP1 cells + 20 nM CPT, ATP luminescence, 48 h; Potency, µM (doses to about 46.2 µM), without a hit: at the highest dose activity change, negative = growth inhibition, hits mostly inhibitors; note: % is set by controls: 0 for no effect and ±100 for the full control effect; nearly all actives have a fitted effect of over 55% in size
#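 Chicken DT40 Tdp1-/- cells stably complemented with human TDP1 were seeded at 400 cells/well in medium containing 20 nM camptothecin, exposed to pin-transferred compounds, and grown at 37 °C for at least 48 hr. Viability was read as ATP luminescence.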
# HepG2 tox = counter-screen for TGF-b inhibitors: cytotoxicity in HepG2 cells | Potency, µM (doses to about 46.1 µM), for the others: top-dose activity change, negative = cytotoxicity, hits mostly cytotoxic | actives 0.76% (n = 410,000) | HepG2 CAGA-GFP viability, ATP luminescence, 18 h
#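 HepG2 CAGA-GFP cells (1000/well, DMEM with 1% FBS) received compound, then TGF-beta at 500 pg/mL final, and were incubated 18 hours at 37 degrees C. Viability was read by CellTiter-Glo luminescence. Media-only wells were set as complete cell-killing and DMSO as no toxicity.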
# HT1080 IDH1KD tx = kills HT-1080 cells with IDH1 knockdown | HT-1080 IDH1 knockdown viability, ATP luminescence, 48 h | Potency, µM (highest dose often 46.1 µM), inactives show at the highest dose activity, negative = toxicity, hits mostly cytotoxic | actives 2% (n = 360,000) | AID 686971;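 note: 0% = DMSO wells and -100% = cell-free medium wells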
#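 Luminescent ATP read-out (CellTiter-Glo, 10 min at room temperature) after 48 h compound exposure at 37 °C gave viability of IDH1-knockdown HT-1080 cells. Activity was normalised to DMSO and cell-free wells, then fitted as concentration-response curves.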
# * = called active by the depositor; ? = inconclusive; / = no result shown; [ ] = another dose, or the depositor's remark. Rows were chosen to be rich in hits. Some 17% of all compounds tested hit in one or more screens of this group. Calls come from the whole dose curve; as a rule, active = well fitted curve in the direction sought with a large enough effect; inconclusive = small, poorly fitted or top-dose-only effect, or another doubt; inactive = no such curve, though single readings can be large; an effect the other way counts as inactive or inconclusive. Potency is the fitted concentration of half-maximal effect.
SMILES,TGFb SMAD3 inh,HT1080-NT tox,DT40 TDP1 no CPT,DT40 TDP1 CPT,HepG2 tox,HT1080 IDH1KD tx
C=C1C=C(C)n2ncc(C(=O)Nc3ccc(C)cn3)c2N1,/,16%,?,-20%,/,18%
COCc1ccc(-c2c(-c3ccsc3)oc(=O)c3cc(OC)c(OC)cc23)cc1,2%,-2%,21µM*,?,-23%,-1%
C[C@]12c3[nH]c4ccc(Cl)cc4c3CCN1C(=O)[C@@H](CC(=O)NCc1cccc(C(F)(F)F)c1)C[C@@H]2C(=O)N1CCCCC1,?,5%,21µM*,?,-94%,6%
Cn1ccnc1-c1ccc(-c2nccn2C)cc1,5%,27%,10%,-31%,12%,8%
CCN(c1ccccc1)S(=O)(=O)c1cccc(C(=O)N(C)CC(=O)Nc2ccc(F)c(F)c2F)c1,-26%,-1%[9.24 µM],18µM*,15µM*,-6%,-3%
COc1cccc(C(=O)N/N=C(\CC(C)C)c2ccccc2)c1,13%,-2%,?,?,6%,-3%
COc1cccc(Nc2ncc3nc(C)c(=O)n(Cc4cccs4)c3n2)c1,/,/,2%,-4%,/,/
CCN(CCCNC(=O)CN1N=C(c2ccc(OC)cc2)CCC1=O)c1cccc(C)c1,?,/,18µM*,?,-27%,/
Clc1ccc(N=c2ssnc2Cl)cc1,14µM*,-13%,15µM*,10µM*,-36%,-18%
CCn1cc(C(=O)N2CCN(c3cccc(C)c3C)CC2)c2cc(OC)c(OC)cc2c1=O,10µM*,/,21µM*,21µM*,-10%,/
Cc1cc(S(=O)(=O)ON2C(=O)c3ccccc3C2=O)ccc1F,11%,1%,2.1µM*,3.3µM*,2%,0%
COc1ccc(C(=O)C2CCCN(C(=O)c3noc4c3CCCC4)C2)c(C)c1 (stereo not drawn),-18%,-1%,21µM*,?,-9%,6%
O=C(/C=C/c1ccccc1)C1=C(O)C(=O)N(CCO)C1c1ccccc1[N+](=O)[O-] (stereo not drawn),-12%,-1%,?,-10%,-19%,-3%
O=C(COc1ccccc1F)Nc1nnc(SCc2cc(=O)n3ccccc3n2)s1,-2%,/,-3%,1%,-2%,/
CCSc1nnc(NC(=O)C(C)(C(F)(F)F)C(F)(F)F)s1,-3%,?,18µM*,23µM*,-33%,?
OC1COC(O)C(O)C1O (stereo not drawn),2%,?,9%,0%,0%,11%
CCCc1nc2ccc(C(=O)OC)cn2c1Cc1ccccc1C(F)(F)F,?,?,16µM*,?,-37%,?
COc1ccc2[nH]c3c(c2c1)CCN1C(=O)C(CC(=O)NCc2ccc(OC)c(OC)c2)C[C@H](C(=O)N2CCOCC2)[C@@]31CCC1CCCC1 (stereo partly drawn),?,0%,?,?,-16%,0%
Cc1csc(CN(C)C(=O)CC2C(=O)NCCN2Cc2ccc(Cl)c(F)c2)n1 (stereo not drawn),-7%,-4%,-5%,-3%,-2%,9%
O=C(NC(=S)Nc1cccc([N+](=O)[O-])c1)c1ccco1,16%,-6%,-13%,3%,-9%,-3%
CC(C)=CCN1CCN(CCC2=C(C)CCCC2(C)C)CC1CCO (stereo not drawn),-11%,-6%,?,?,-26%,0%
CC(C)(C)c1ccc(C(=O)NCC(c2cccs2)S(=O)(=O)c2ccccc2)cc1 (stereo not drawn),?,/,15µM*,16µM*,-38%,/
O=C(c1ccccc1)C(c1ccccc1)[n+]1csc2ccccc21 (stereo not drawn),?,/,11µM*,?,2%,/
Cc1cccc(OCCSCc2nc3ccccc3[nH]2)c1,-21%,-9%,21µM*,16µM*,-28%,-6%
O=C1c2ccccc2C(Nc2ccc3c(c2)OCO3)N1Cc1ccc2c(c1)OCO2 (stereo not drawn),1%,-27%,15µM*,?,-22%,-24%
SMILES,TGFb SMAD3 inh,HT1080-NT tox,DT40 TDP1 no CPT,DT40 TDP1 CPT,HepG2 tox,HT1080 IDH1KD tx
CC(=O)N1CCN(C(=O)c2ccc(NS(=O)(=O)c3ccc4[nH]c(=O)[nH]c4c3)cc2)CC1,2%,6%,-1%,8%,-13%,9%
O=c1[nH]cnc2c1ncn2[C@@H]1O[C@H](COS(=O)(=O)O)[C@@H](O)[C@H]1O,?,-1%,?,3.7µM*,3%,-15%
CCOC(=O)C1CCN(c2nc(-c3ccc(C)cc3)nc3ccccc23)CC1,-1%,-11%,-29%,2%,7%,-23%
CCN(CC)S(=O)(=O)c1cccc(C(=O)N[C@H](C(=O)Nc2nc3ccccc3s2)C(C)C)c1,?,-26%,15µM*,?,-28%,-24%
CCCCCCCn1c2c(c(=N)c3ccccc31)CCC2,?,?,0.58µM*,0.52µM*,2%,12µM*
CCc1ccc(C2N=C(N)Nc3nc4ccccc4n32)cc1 (stereo not drawn),14%,/,18µM*,16µM*,-17%,/
COC(=O)N/N=C/c1cc(Br)ccc1O,1%,2%,-14%,-1%,8%,5%
COc1ccc(C)cc1S(=O)(=O)NCC(c1cccs1)S(=O)(=O)c1ccc(C)cc1 (stereo not drawn),-22%,/,?,23µM*,-5%,/
COc1cc(-n2c(=O)c3ccccc3n(Cc3ccccc3)c2=O)cc(OC)c1OC,-6%,16%,-24%,?,3%,18%
Cc1c(CC(=O)N2CCC(O)CC2)c(=O)oc2cc3c(cc12)CCC1(CCCCC1)O3,?,-12%,?,?,-7%,-18%
CCn1c(SCC(=O)N2CCOCC2)nnc1C(C)NC(=O)c1ccccc1 (stereo not drawn),-6%,-9%,-3%,-2%,0%,11%
C/C(=N\NC(=O)CNc1ccccc1)c1ccccc1,5%,-2%,2%,1%,6%,4%
COc1cccc2c1C(=O)c1ccc3ccccc3c1C2=O,2%,-6%,?,-8%,-14%,-9%
